G9a inh = qHTS Assay for Inhibitors of Histone Lysine Methyltransferase G9a; Histone-lysine N-methyltransferase EHMT2 (Homo sapiens), Q96KQ7; G9a H3K9 monomethylation, AlphaScreen, 2 h; Potency, µM (top dose mostly 102 µM), actives largely listed as inhibitors; 8.8% of 350,000 active; AID 504332, 2011; note: nearly all actives have a fitted effect of over 75% in size
Target sequence (Q96KQ7 913-1193 limits assumed): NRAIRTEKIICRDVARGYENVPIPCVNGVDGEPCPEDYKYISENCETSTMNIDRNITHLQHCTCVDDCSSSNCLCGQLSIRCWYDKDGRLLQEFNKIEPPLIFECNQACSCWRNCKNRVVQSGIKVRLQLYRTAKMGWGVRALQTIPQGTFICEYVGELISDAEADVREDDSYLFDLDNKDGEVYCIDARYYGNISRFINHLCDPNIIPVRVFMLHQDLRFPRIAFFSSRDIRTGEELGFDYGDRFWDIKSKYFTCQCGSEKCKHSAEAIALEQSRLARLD
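G9a (20 nM) preincubated 15 min RT with compounds, then 500 nM biotinylated H3K9 peptide and 20 uM SAM added; 2 h RT reaction. Monomethyl-H3K9 product detected by AlphaScreen with anti-H3K9me1 antibody, streptavidin donor and anti-rabbit IgG acceptor beads.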
GRP78 ERSR act = qHTS for Inducers of the Endoplasmic Reticulum Stress Response (ERSR) in Human Glioma: qHTS | U87-MG GRP78 promoter luciferase reporter, 16 h | Potency, µM, most hits filed as activators | 0.02% of 420,000 active; note: series mostly up to about 76 µM; nearly all actives have a fitted effect of over 35% in size
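ERSR induction read as luciferase luminescence (Bright-Glo, 10 min at room temperature) in stably transfected human U87-MG glioma cells exposed to compounds for 16 h, using GRP78 as sensor.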
12-LOX inh = Primary qHTS assay for inhibitors of human arachidonate 12S-lipoxygenase (ALOX12): Round 2; Polyunsaturated fatty acid lipoxygenase ALOX12 (Homo sapiens), P18054; Potency, µM (series often up to 108 µM), hits mostly inhibitors; purified 12hLO, xylenol orange hydroperoxide absorbance; 1.1% of 580,000 active
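Hydroperoxide product was detected by ferrous iron/xylenol orange as the 573 to 405 nm absorbance ratio. Arachidonic acid at 40 uM (final) was turned over for 30 min at room temperature by 150 nM human 12hLO, pH 7.0 Hepes buffer, after 15 min compound preincubation.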
VDR inhibitor = Inhibitors of the vitamin D receptor (VDR): qHTS | Vitamin D3 receptor (Homo sapiens), P11473 | VDR-SRC2-3 peptide fluorescence polarization, 2 h | Potency, µM, usual class: inhibitors | 0.93% of 400,000 active
Target sequence (P11473 whole entry, looked up): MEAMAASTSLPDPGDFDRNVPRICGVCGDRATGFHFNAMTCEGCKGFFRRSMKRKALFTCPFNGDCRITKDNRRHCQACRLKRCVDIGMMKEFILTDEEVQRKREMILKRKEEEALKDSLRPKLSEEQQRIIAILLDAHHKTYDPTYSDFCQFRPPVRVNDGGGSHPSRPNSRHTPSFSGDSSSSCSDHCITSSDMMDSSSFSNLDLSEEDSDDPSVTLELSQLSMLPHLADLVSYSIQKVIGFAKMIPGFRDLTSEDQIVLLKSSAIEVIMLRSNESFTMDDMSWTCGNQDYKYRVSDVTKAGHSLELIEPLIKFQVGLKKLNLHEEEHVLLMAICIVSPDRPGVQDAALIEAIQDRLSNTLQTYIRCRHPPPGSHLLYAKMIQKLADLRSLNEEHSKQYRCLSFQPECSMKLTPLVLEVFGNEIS
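Compounds are added to VDR with labelled SRC2-3 coactivator peptide and held 2 h at room temperature. Inhibition of the VDR–peptide interaction is then read as a change in fluorescence polarization.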
Sfp PPTase inh = qHTS Assay for Inhibitors of Bacillus subtilis Sfp phosphopantetheinyl transferase (PPTase). 4'-phosphopantetheinyl transferase ffp (Bacillus subtilis), Q9F4F7. Potency, µM, actives largely listed as inhibitors. Biochemical Sfp PPTase activity, qHTS. 3.5% of 310,000 active. AID 1490, 2009;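 note: the enzyme is Sfp with the accession as filed and its product quenches rhodamine fluorescence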
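Step 1, compound plus 15 nM Sfp-PPTase, 15 min, room temperature. Step 2, add rhodamine-CoA (5 uM) and BHQ-2-YbbR (12.5 uM). Step 3, read 525/598 nm fluorescence at 0 and 30 min.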
Hits are given with their value; . = inactive; ? = inconclusive; / = no result shown; [ ] = another dose, or the depositor's remark. The entries come from a sample that favours hits as a whole. Calls come from the whole dose curve; as a rule, active = well fitted curve in the direction sought with a large enough effect; inconclusive = small, poorly fitted or top-dose-only effect, or another doubt; inactive = no such curve, though single readings can be large; an effect the other way counts as inactive or inconclusive.

SMILES	G9a inh	GRP78 ERSR act	12-LOX inh	VDR inhibitor	Sfp PPTase inh
COc1cccc(C(=O)N2CCN(C(=O)c3cccc(F)c3)CC2)c1	.	.	.	.	.
O=C(/C=C/c1cccc(OCc2ccccc2)c1)c1cccnc1	?	.	.	40µM	50µM
COc1ccc(/C(O)=C2\C(=O)C(=O)N(CCN(C)C)C2c2cccc(OC)c2OC)cc1 (stereo not drawn)	11µM	.	.	.	.
O=C(CCc1ccc(F)cc1)Nc1ccccc1-c1ccccc1	/	/	.	/	/
O=[N+]([O-])c1ccccc1/C=N/n1c(-c2ccccc2)n[nH]c1=S	/	.	.	.	.
Cc1cc(C)c(C)c(OCCOCCNCc2ccccc2)c1	?	.	?	.	.
OCC1(Cc2ccccc2)CCN(CCCC2CCCC2)CC1	.	.	?	.	.
COC(=O)c1sc2ccccc2c1S(=O)(=O)Nc1cc(OC)c(OC)c(OC)c1	/	/	.	/	/
COc1cc(/C=C/[N+](=O)[O-])ccc1OCc1cccc(C(=O)O)c1	14µM	.	/	20µM	14µM
COc1cc(C2CC(=O)Nc3n[nH]c(Nc4ccccc4)c32)cc(OC)c1O (stereo not drawn)	/	/	.	/	/
Cc1ccc(C)c(NC(=S)N/N=C2\CCc3ccccc32)c1	40µM	.	22µM	.	.
CCc1noc(CC2CCOC3(CCN(S(=O)(=O)c4c(C)cc(C)cc4C)CC3)C2)n1 (stereo not drawn)	/	/	.	/	/
CCC1CCc2sc(C(=O)NC(C)C)cc2C1 (stereo not drawn)	/	/	.	/	/
O=C(Nc1ccc(F)cc1)c1cc(-c2ccccn2)nc2ccccc12	/	/	.	/	/
Clc1ccc(/C=N/N=C(c2ccccc2)c2ccccc2)c(Cl)c1	/	/	.	/	/
CC(=O)OC[C@H]1O[C@@H](O/N=C/C[C@@H]2C=C[C@H](OC(C)=O)[C@@H](COC(C)=O)O2)[C@H](OC(C)=O)[C@@H](OC(C)=O)[C@@H]1OC(C)=O	79µM	/	/	/	.
Cc1ccc(C2CC(=O)N3CN(c4ccc(Br)cc4)CSC3=C2C#N)o1 (stereo not drawn)	?	.	?	44.7µM	1.26µM
CN=c1scc(-c2ccccc2F)n1/N=C(\C)c1cccnc1	16µM	.	.	.	.
COc1ccc(Cl)cc1NC(=O)CCc1ncc(-c2ccc(Cl)cc2)o1	/	/	.	/	/
COc1ccc(-c2ccc(SCC(=O)NC3CCCC3)nn2)cc1OC	.	.	.	.	.
COc1ccccc1NC(=S)Nc1cccc2cnccc12	25.1µM	.	.	?	44.7µM
COc1ccc(OC)c(/C=N/n2c(COc3ccccc3)n[nH]c2=S)c1	?	.	.	.	.
O=C(/C=C/c1ccc2c(c1)OCO2)Nc1nc(-c2ccccc2)cs1	.	.	.	.	.
CCCCC/C=C\C/C=C\C/C=C\C/C=C\CCCCCC(=O)O	.	.	.[12.5 µM]	.	.
CCC(C)S(=O)(=O)c1oc(-c2cccs2)nc1S(=O)(=O)c1ccccc1 (stereo not drawn)	18µM	.	.	?	/
SMILES	G9a inh	GRP78 ERSR act	12-LOX inh	VDR inhibitor	Sfp PPTase inh
Cc1[nH]c2ccccc2c1C(C[N+](=O)[O-])c1cccc(O)c1 (stereo not drawn)	?	.	.	.	.
CN(c1ccc(-c2csc(NC3CCCC3)n2)cc1)S(C)(=O)=O	/	/	16µM	/	/
NNc1nc2cc3c(cc2s1)OCCO3	70.8µM	.	?	.	39.8µM
CCCc1cc(=O)[nH]c2nnc(SCC(=O)NC3CCCC3)n12	18µM	.	.	.	/
Cc1nc2nc(CC(=O)Nc3ccccc3)nn2c(C)c1Cc1ccccc1Cl	/	/	.	/	/
Cc1sc(NC(=O)C2CCCCC2C(=O)O)c(C(N)=O)c1-c1ccc(C(C)(C)C)cc1 (stereo not drawn)	/	.	.	?	79.4µM
Cc1ccc2ccc(C(Nc3cccc(C(F)(F)F)c3)c3cccnc3)c(O)c2n1 (stereo not drawn)	10µM	.	?	.	.
Clc1cccc(Cc2c(-c3ccco3)nc3ccc(Br)cn23)c1	/	.	11.2µM	/	/
COCCNc1oc(COc2ccc(-c3ccccc3)cc2)nc1C#N	/	/	.	/	/
COc1ccc2ccccc2c1C1CC(=O)N2CN(C)CSC2=C1C#N (stereo not drawn)	1.58µM	.	?	25.1µM	7.94µM
CN(C)C(=O)C(=O)c1c(-c2ccccc2)cc2ccccn12	.[12.7 µM]	.	?	.	.
CCn1c(-c2ccc(-c3ccccc3)cc2)c[nH]c1=S	?	.	?	.	.
C/C(=N\Nc1ccc2nncn2n1)c1ccccn1	.	.	.	.	.
O=C(/C=C/c1ccc2c(c1)OCO2)c1cccnc1	.	.	.	?	.
Cc1cc(Br)cn2c(Cc3ccsc3)c(C(C)(C)C)nc12	/	.	35.5µM	/	/
COC(=O)c1ccc(C2c3c(oc4ccccc4c3=O)C(=O)N2CCCN2CCOCC2)cc1 (stereo not drawn)	35.5µM	.	?	.	25.1µM
CN(C)c1ccc(S(=O)(=O)NCC(=O)NCc2ccccc2)cc1[N+](=O)[O-]	45µM	.	.	?	.
COc1ccccc1NC(=O)C1=C(C)NC(=O)NC1c1ccc(C)cc1 (stereo not drawn)	.	.	.	.	.
CCOc1ccc(S(=O)(=O)Nc2cccc(C(=O)N3CCN(c4ccc(OC)cc4)CC3)c2)cc1	11µM	.	.	.	.
CCCCNc1oc(-c2ccc(COc3ccccc3C)o2)nc1C#N	?	.	.	.	/
CCSc1nnc(-c2cccnc2)n1Cc1ccco1	.	.	.	.	40µM
COc1cc(NS(=O)(=O)c2ccc(N/C=C\C(=O)c3ccc(C)cc3)cc2)nc(OC)n1	/	.	?	.	/
Cc1cc(NC(=O)Cn2cc([N+](=O)[O-])cn2)no1	50µM	.	.	.	.
COC(=O)CCc1sc(NC2CCCCC2)nc1-c1ccc(OC)cc1	13µM	.	?	.	.
O=C(O)c1ccc(N/N=C/C(Br)=C/c2ccccc2)cc1	50µM	.	40µM	.	?
SMILES	G9a inh	GRP78 ERSR act	12-LOX inh	VDR inhibitor	Sfp PPTase inh
O=C(Cc1cc(Cl)c2c(c1)OCCCO2)NC1CCN(CC(F)F)CC1	/	/	.	/	/
Nc1n[nH]c(-c2ccc(F)cc2)n1	45µM	.	.	.	.
CN(CCCNC(=O)C1CCC(=O)N1Cc1ccccc1Cl)c1ccccc1 (stereo not drawn)	.	.	?	.	.
N#Cc1ccccc1Cn1cc(/C=C/[N+](=O)[O-])c2ccccc21	50µM	.	.	32µM	.
Nc1ccccc1C1CC1	/	/	7.1µM	/	/
O=C(Nc1sc2c(c1C(=O)O)CCCC2)C(=O)N1CCOCC1	?	.	.	.	?
COc1ccccc1-n1c(=O)c2c(n3cnnc13)-c1ccccc1CC21CCCCC1	/	/	.	/	/

High-throughput results (PubChem)
